# Screen size: about 360,000 compounds; about 2,100 (0.58%) were called active.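 The calls were made as follows: active = inhibition at 20 µM, scaled to each plate's controls, above about 33% (limit read from the data); inactive = the rest.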 Shown is part of a subset that was picked to be rich in actives.
# Molecular target: 26S proteasome non-ATPase regulatory subunit 14 (Homo sapiens) (UniProt O00487)
# Test: Rpn11 (PSMD14) deubiquitinase inhibitors, primary screen, biochemical, fluorescence polarization, uHTS (AID 588493)
# Conditions: human 26S proteasome, Ub4-pepOG fluorescence polarization; at 20 µM; hits give high values; 20S core pre-blocked with epoxomicin
# Sequence of 26S proteasome non-ATPase regulatory subunit 14 (Homo sapiens) (O00487 whole entry, looked up): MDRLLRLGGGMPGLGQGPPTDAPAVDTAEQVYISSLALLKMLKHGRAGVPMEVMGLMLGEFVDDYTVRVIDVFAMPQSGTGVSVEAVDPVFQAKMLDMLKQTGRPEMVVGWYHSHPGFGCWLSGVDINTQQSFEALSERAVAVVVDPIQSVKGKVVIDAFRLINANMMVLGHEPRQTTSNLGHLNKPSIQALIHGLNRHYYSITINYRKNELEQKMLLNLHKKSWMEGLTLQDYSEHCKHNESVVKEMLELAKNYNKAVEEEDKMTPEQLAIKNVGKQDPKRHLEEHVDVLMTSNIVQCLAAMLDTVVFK
row,Compound,inhibition
1,COc1ccc(Cl)cc1NC(=O)COC(=O)c1ccc(Br)o1,-3.1% (inactive)
2,CC(=O)Nc1ccccc1Sc1ccc2c3c(cccc13)C(=O)N(c1ccc(C)cc1)C2=O,48.3% (active)
3,COc1ccc(CNC(=O)c2nnn(CC(=O)Nc3cc(C)cc(C)c3)c2N)cc1,58.1% (active)
4,O=C(NCc1nnnn1-c1ccc(Cl)cc1)c1ccc([N+](=O)[O-])o1,-0.3% (inactive)
5,Cc1ccc(NC(=O)CN2CCc3ccccc3C2)cc1,90.1% (active)
6,O=C(CN1C(=O)CC(c2ccccc2)S(=O)(=O)c2ccccc21)NC1CCCC1 (configuration not stated),-1.6% (inactive)
7,Cc1nc(N)sc1N=Nc1c(C)n(C)n(-c2ccccc2)c1=O,8.3% (inactive)
8,CSC1=N/C(=C\C=C\c2cccs2)C(=O)S1,41.3% (active)
9,O=C(CN1CCc2cc3c(cc2C1)OCCCO3)Nc1ccccc1,1.3% (inactive)
10,Cc1ccc2[nH]c(=O)c(COC(=O)c3ccccn3)cc2c1,-5.9% (inactive)
11,Cc1cccc(-n2c(SCC(N)=O)nc3c(c2=O)C2(CCCCC2)Cc2ccccc2-3)c1,14.6% (inactive)
12,CC(Sc1nc2c([nH]c3ccccc32)c(=O)n1C)c1ccccc1 (configuration not stated),-0.4% (inactive)
13,O=c1cc(CN2CCCCCCC2)c2c(ccc3ccccc32)o1,6.4% (inactive)
14,COC(=O)C1=C(C)NC2=C(C(=O)c3ccccc32)C1c1ccc(-c2ccc(C(=O)O)cc2)o1 (configuration not stated),67.4% (active)
15,CCN1CCN(c2cc3nc(C)n(Cc4ccccc4)c(=O)c3cc2NC(=O)c2ccccc2F)CC1,47.3% (active)
16,CCCNC(=O)CCn1nc(-c2ccccc2)c2ccccc2c1=O,-1.2% (inactive)
17,CCCn1nc(C(=O)NNC(=O)CSCC(=O)Nc2cc(C)on2)c2ccccc2c1=O,2.6% (inactive)
18,Cc1ccc(N=Cc2c(O)cc(C)oc2=O)c(C)c1,40.7% (active)
19,CC(C)CC(NC(=O)C1CCCN1C(=O)[C@@H](C)NC(=O)OCc1ccccc1)C(=O)NCC(N)=O (some centres not stated),-2.1% (inactive)
20,CN(C)CCOc1cccc(Br)c1,-7.4% (inactive)
21,CC(C)CC1C(=O)N(Cc2cn(Cc3ccco3)nn2)CCS(=O)(=O)N1Cc1ccc(-c2ccc(Cl)c(Cl)c2)cc1 (configuration not stated),59.9% (active)
22,CCOC(=O)c1cc(C(C)C)sc1NC(=O)COC(=O)c1nccnc1N,16.7% (inactive)
23,COC(=O)c1cccc(NS(C)(=O)=O)c1,-3.1% (inactive)

row,Compound,inhibition
1,CC(=NCc1ccc2c(c1)OCO2)C1=C(O)c2ccccc2C1=O,-6.8% (inactive)
2,Cc1cccc(OCc2nnc(SCc3nc4cc(C(F)(F)F)ccc4c(=O)[nH]3)o2)c1,46.5% (active)
3,NC(=O)Cc1ccc2sc(-c3ccccc3)nc2c1,4.7% (inactive)
4,COc1cccc2c1OCC1COc3c(c(=O)n(C)c(=O)n3C)C21 (configuration not stated),-1.5% (inactive)
5,COc1ccc(NC(=O)Cn2nnc(C(=O)NCCc3ccc(OC)c(OC)c3)c2N)cc1,7% (inactive)
6,Cc1ccc(CCNC(=O)CN2C(=O)CSc3ccc(S(=O)(=O)N4CCOCC4)cc32)cc1,-1.8% (inactive)
7,CN1CCN(c2ccc(NC(=O)c3cc(Cl)c4c(c3)OCCO4)cc2)CC1,-0.3% (inactive)
8,Cn1c(C(=O)N2CCC(C(N)=O)CC2)cc2c(=O)n(C)c3ccccc3c21,-3.7% (inactive)
9,O=C1NC(Nc2nc3ccccc3s2)(C(F)(F)F)C(=O)N1C1CCCCC1 (configuration not stated),3.6% (inactive)
10,CC(=O)/C(=N\Nc1ccc(Cl)cc1Cl)Sc1cccc2cccnc12,78.5% (active)
11,COc1ccc(/C=C(\C#N)C(=O)NCCCn2ccnc2)cc1,-1.5% (inactive)
12,COc1ccc(NC(=O)Cn2c(-c3ccc(OC)cc3)cn(-c3ccc(C)cc3)c2=O)cc1,43.4% (active)
13,CN(Cc1ccccc1F)c1cc2c(c3c1ccn3C)C1CCC2O1 (configuration not stated),7.9% (inactive)
14,CS(=O)(=O)c1ccc2c(c1)SC1=NC(=O)/C(=C/c3ccco3)C(=N)N12,76.1% (active)
15,CCNC(=S)Nc1ccc2c(c1)c(=O)n(C)n2Cc1ccc(Cl)cc1,8.6% (inactive)
16,Cc1ccc(OCC(=O)NCCCNC(=O)c2cccnc2)cc1C,0.1% (inactive)
17,CCC(C)N1CC(=O)N2Cc3[nH]c4ccccc4c3C[C@H]2C1=O (some centres not stated),7.3% (inactive)
18,Cc1ccc(S(=O)(=O)N[C@@H](Cc2ccccc2)C(=O)N2CCC(C(=O)N[C@H](C(=O)O)C(C)O)CC2)cc1 (some centres not stated),-7.8% (inactive)
19,COc1ccc(NC(=S)N2CCC(NC(=O)c3cccc(F)c3)CC2)cc1,6.4% (inactive)
20,CCOc1cc(/C=C2\SC(N3CCCCC3)=NC2=O)ccc1O,46.9% (active)
21,CCOC(=O)N1CCC(NC(=O)C(NS(=O)(=O)c2ccc3c(c2)CCN3C(=O)CC)C(C)C)CC1 (configuration not stated),46.5% (active)
22,O=C(CCS(=O)(=O)c1cccc2nonc12)NCCc1ccccc1Cl,179% (active)
23,CC(=O)Nc1ccc(NC(=O)CSCc2cnn(-c3ccccc3)c2-n2cccc2)cc1,-1.2% (inactive)

row,Compound,inhibition
1,Cc1c(OC(C)C(=O)N[C@@H](Cc2ccccc2)C(=O)O)ccc2c3c(c(=O)oc12)CCCC3 (some centres not stated),-4.9% (inactive)
2,COc1cc(OC)cc(C(=O)Nc2ncc3c(n2)CC(C)(C)CC3=O)c1,1.2% (inactive)
3,Cc1csc(=O)n1CCC(=O)OCC(=O)Nc1ccc(N2CCOCC2)cc1,-1.7% (inactive)
4,O=C(Oc1ccccc1C(=S)N1CCCCC1)c1cc([N+](=O)[O-])cc([N+](=O)[O-])c1,1.8% (inactive)
5,Cc1cc(C)c2cc(CN(Cc3cccs3)Cc3nnnn3CC3CCCO3)c(=O)[nH]c2c1 (configuration not stated),-19.3% (inactive)
6,COc1cccc(CNC(=O)C2CCN(S(=O)(=O)c3cccc4cccnc34)CC2)c1,7.6% (inactive)
7,Cc1ccc(/C=N/NC(=O)C2=NNC(c3ccccc3)(c3ccccc3)C2)c(O)c1,3.5% (inactive)
8,CCNC(=O)C1(C)CCCN(Cc2noc(-c3ccccc3OC)n2)C1 (configuration not stated),2.1% (inactive)
9,COc1ccc(C2CC(c3ccccc3)=NN2C(=O)c2ccc(Cl)c([N+](=O)[O-])c2)cc1 (configuration not stated),-5% (inactive)
10,Cc1nnc(N/N=C/c2ccccn2)[nH]c1=O,6.9% (inactive)
11,O=C1c2ccccc2S(=O)(=O)c2cc(N3CCN(c4ccccn4)CC3)ccc21,40.2% (inactive)
12,N#CC(C(=O)c1ccc(S(=O)(=O)N2CCCCCC2)cc1)c1nc2ccccc2[nH]1 (configuration not stated),13.9% (inactive)
13,CC1CCCCC1NC(=O)CCS(=O)(=O)c1cccc2nonc12 (configuration not stated),-3.4% (inactive)
14,CS(=O)(=O)c1ccc(C(=O)OCC(=O)NNC(=O)COc2ccc(Cl)cc2)cc1,22.5% (inactive)
15,COc1ccc(-c2cn(-c3ccc(C)cc3)c(=O)n2CC(=O)Nc2ccc(OC)c(OC)c2)cc1,6.4% (inactive)
16,CC(=O)O[C@H]1c2ccccc2-c2ccccc2[C@@H]1OC(C)=O,-2.7% (inactive)
17,N#Cc1ccc(-c2ccc3nccn3c2)cc1,1.6% (inactive)
18,Cc1ccc2[nH]c(C(=O)O)c(NC(=O)c3ccccc3[N+](=O)[O-])c2c1,3.4% (inactive)
19,O=C(Nc1ccc(N2CCCC2=O)cc1)c1cncc(Br)c1,-4.8% (inactive)
20,CC(C)(C)NC(=O)COc1ccc(CNc2ccc3[nH]c(=O)[nH]c3c2)cc1,-10.4% (inactive)
21,CN(C)CCOC1c2ccccc2-c2ccccc21,95.3% (active)
22,COCCCNC(=O)Cn1c(=O)n(Cc2ccccc2Cl)c(=O)c2cc(OC)c(OC)cc21,-0.4% (inactive)
23,O=C(N1CCOCC1)N1CCOCC1,-1.2% (inactive)

row,Compound,inhibition
1,O=C(Nc1cccc(C(=O)O)c1)/C(=C\c1ccccc1)NC(=O)c1ccc(Br)o1,1.3% (inactive)
2,NC(=O)COc1ccc(/C=N/NC(=O)C2CCCN2S(=O)(=O)c2ccc(Cl)cc2)cc1 (configuration not stated),-4.1% (inactive)
3,COc1ccc(CNc2c(CO)cnc3c2cnn3C)cc1,-6.6% (inactive)
4,C=CC(=O)Nc1ccc(Nc2ccnc(Nc3ccc(N4CCN(C)CC4)cc3)n2)cc1,66.1% (active)
5,CCCCN(CC)C(=O)c1ccccc1Oc1ccccc1,-5% (inactive)
6,COCCNC(=S)N/N=C/c1c(C)[nH]c2ccccc12,17% (inactive)
7,CONc1nc2nonc2nc1NOC,2.2% (inactive)
8,CCOC(=O)CN(C(=O)COc1nc(C)cc(C)c1C#N)c1ccc(Cl)cc1,1.3% (inactive)
9,CCCCN(C=O)c1c(CC)nc2c(OCCC3CCCCC3)cccn12,3.8% (inactive)
10,Cc1ccc(Nc2nnc(SC(C)C(=O)NC3CC3)s2)cc1 (configuration not stated),4.1% (inactive)
11,COCc1c(C(=O)N/N=C\c2cccnc2)nnn1-c1nonc1N,-1.2% (inactive)
12,Oc1ccc(/C=N/Nc2nc(-c3ccccc3F)nc3ccccc23)c(O)c1,43.1% (active)
13,O=C(Nc1ccc(OCCO)cc1)c1csc([C@H]2C[C@H](O)[C@@H](CO)O2)n1,0.7% (inactive)
14,O=C(Nc1ccc(-c2cscn2)cc1)C1CCCN(Cc2ccc(CO)o2)C1 (configuration not stated),-1.3% (inactive)
15,COCCCNC(=S)N1CCN(c2nc(-c3cccc(OC)c3)cs2)CC1,5.4% (inactive)
16,CCOc1ccc(-n2c(O)c(/C=N/c3ccnn3Cc3ccncc3)c3ccccc3c2=O)cc1,76.5% (active)
17,CCCCN(C(=O)C1CCC1)c1c(N)n(Cc2ccccc2)c(=O)[nH]c1=O,-10.9% (inactive)
18,COc1cccc(CN2C(=O)CCC2(C)C(=O)NC2CCCCCC2)c1 (configuration not stated),3.5% (inactive)
19,CC(=O)n1cc([C@H]2C=C(C(=O)N3CCOCC3)O[C@@H](OCc3ccc(CO)cc3)C2)c2ccccc21,3.9% (inactive)
20,Cc1cc(C)c(-c2csc(NC(=O)CCCc3nc4ccccc4c(=O)[nH]3)n2)c(C)c1,8.9% (inactive)
21,CCN(CC)CCn1c2c(c(SCC(=O)Nc3ccc(C(C)C)cc3)nc1=O)CCC2,0.3% (inactive)
22,CCn1c(/C=N/NC(=O)c2ccc(OC)cc2)nc2ccccc21,-5.8% (inactive)
23,CCOC(=O)CSc1nc2ccc(C)cc2n2cnnc12,3.8% (inactive)

# From PubChem BioAssay AID588493 (Sanford-Burnham Center for Chemical Genomics, 2011)
